This passage reports outcome and AC50 results from PubChem BioAssay (EPA / NIEHS).

Some structures have more than one record in an assay (separate samples or runs), and their calls can disagree. The source made the active and inactive calls. Rule for the calls: active = hit-call score of the fitted dose curve at least 0.9, where 1 is the maximum; inactive = score below 0.9.

The nature of test [1]: ATG_PXRE_CIS: Attagene CIS-FACTORIAL HepG2 Assay for human Pregnane X Receptor Element (PXRE) (AID 2282957). The conditions noted are these: HepG2 Attagene CIS-FACTORIAL PXRE reporter, mRNA; actives raise or lower the signal. An outline of the steps: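 Cis-element reporter mRNA in human hepatoma HepG2 cells is measured 24 h post-dosing by RT-PCR, primer-extension labeling and capillary electrophoresis; gain or loss of signal is fitted relative to DMSO.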

A short description of test [2]: ATG_PPRE_CIS: Attagene CIS-FACTORIAL HepG2 Assay for human Peroxisome Proliferator-activated Response Element (PPRE) (AID 2282958). The settings on record: HepG2 PPRE cis-element reporter, Attagene transcription factor profiling; actives raise or lower the signal. An outline of the steps:
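HepG2 cells are transiently transfected with multiplexed cis-promoter reporter units to report endogenous PPAR activity. After 24 h dosing, reporter mRNA is read by RT-PCR and capillary electrophoresis. Fitting is bidirectional against DMSO.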

The nature of test [3]: ATG_RORE_CIS: Attagene CIS-FACTORIAL HepG2 Assay for human RAR-related Orphan Receptor Element (RORE) (AID 2282959). The conditions noted are these: HepG2 Attagene cis-factorial RORE reporter, mRNA; actives raise or lower the signal. An outline of the steps:
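HepG2 cells carrying transiently transfected cis-regulated reporter units; RORE-driven reporter mRNA quantified 24 h post-dosing by RT-PCR, 6-FAM primer extension, HpaI digestion and capillary electrophoresis. Bidirectional fit versus DMSO.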

For test [4], the target named is Transcription factor Sp1 (Homo sapiens) (UniProt P08047). Put plainly: ATG_Sp1_CIS: Attagene CIS-FACTORIAL HepG2 Assay for human Specificity Protein 1 (Sp1) (AID 2282961). The conditions noted are these: HepG2 Sp1 cis-reporter transcription, actives raise or lower the signal. An outline of the steps:
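HepG2 cells transiently transfected with multiplexed cis-regulated reporter constructs, chemical exposure 24 h. Reporter mRNA quantified by RT-PCR with capillary electrophoresis; bidirectional fit relative to DMSO.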

A short description of test [5]: ATG_SREBP_CIS: Attagene CIS-FACTORIAL HepG2 Assay for human Sterol Regulatory Element Binding (SREBP) (AID 2282962). The conditions noted are these: HepG2 Attagene cis-factorial SREBP reporter, mRNA; actives raise or lower the signal. An outline of the steps:
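HepG2 cells transiently transfected with multiplexed cis-element reporter units report endogenous transcription factor activity. After 24 h of chemical exposure, reporter mRNA was quantified by RT-PCR, 6-FAM labelling, HpaI digestion and capillary electrophoresis; bidirectional fits used DMSO as baseline.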

Test [6] has as its target Signal transducer and activator of transcription 3 (Homo sapiens) (UniProt P40763). The test is described as follows: ATG_STAT3_CIS: Attagene CIS-FACTORIAL HepG2 Assay for human Signal Transducer and Activator of Transcription 3 (STAT3) (AID 2282963). The settings on record: HepG2, Attagene cis-factorial STAT3 reporter transcription; actives raise or lower the signal. An outline of the steps: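 HepG2 cells transiently transfected with cis-element-driven multiple reporter transcription units; after 24 h chemical exposure, reporter mRNA measured by RT-PCR, 6-FAM primer-extension labelling, HpaI digestion and capillary electrophoresis. Bidirectional fitting versus DMSO baseline.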

Test [7] is described as follows: ATG_TA_CIS: Attagene CIS-FACTORIAL HepG2 Assay for human TA Basal Promoter (AID 2282964). The settings on record: HepG2 Attagene CIS-factorial TA basal promoter reporter; actives raise or lower the signal. An outline of the steps:
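Multiplexed mRNA reporter assay, HepG2, 24 h. Reporter cDNA amplified, 6-FAM primer-extended, HpaI-cut, CE-sized; DMSO = negative control and baseline.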

Test [8] can be described thus: ATG_TCF_b_cat_CIS: Attagene CIS-FACTORIAL HepG2 Assay for human T-Cell-Factor with beta-catenin (TCF/b-cat) (AID 2282965). The conditions noted are these: HepG2 TCF/beta-catenin cis-reporter transcription, actives raise or lower the signal. An outline of the steps:
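In this cis-format system, transfected HepG2 cells report endogenous transcription factor activity. Readout after 24 h exposure is reporter transcript abundance from RT-PCR and capillary electrophoresis, analysed for gain or loss of signal versus DMSO.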

Test [9] is described as follows: ATG_Sox_CIS: Attagene CIS-FACTORIAL HepG2 Assay for human SRY-box transcription factor (SOX) (AID 2282960). The settings on record: HepG2 Attagene cis-factorial SOX reporter, mRNA; actives raise or lower the signal. An outline of the steps: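 HepG2 cells transiently transfected with multiple cis-regulated reporter units, then dosed for 24 h. Reporter mRNA quantified by RT-PCR, fluorescent labelling, HpaI digestion and capillary electrophoresis; bidirectional fit versus DMSO.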

Chain of Transcription factor Sp1 (Homo sapiens) (P08047 whole entry, looked up): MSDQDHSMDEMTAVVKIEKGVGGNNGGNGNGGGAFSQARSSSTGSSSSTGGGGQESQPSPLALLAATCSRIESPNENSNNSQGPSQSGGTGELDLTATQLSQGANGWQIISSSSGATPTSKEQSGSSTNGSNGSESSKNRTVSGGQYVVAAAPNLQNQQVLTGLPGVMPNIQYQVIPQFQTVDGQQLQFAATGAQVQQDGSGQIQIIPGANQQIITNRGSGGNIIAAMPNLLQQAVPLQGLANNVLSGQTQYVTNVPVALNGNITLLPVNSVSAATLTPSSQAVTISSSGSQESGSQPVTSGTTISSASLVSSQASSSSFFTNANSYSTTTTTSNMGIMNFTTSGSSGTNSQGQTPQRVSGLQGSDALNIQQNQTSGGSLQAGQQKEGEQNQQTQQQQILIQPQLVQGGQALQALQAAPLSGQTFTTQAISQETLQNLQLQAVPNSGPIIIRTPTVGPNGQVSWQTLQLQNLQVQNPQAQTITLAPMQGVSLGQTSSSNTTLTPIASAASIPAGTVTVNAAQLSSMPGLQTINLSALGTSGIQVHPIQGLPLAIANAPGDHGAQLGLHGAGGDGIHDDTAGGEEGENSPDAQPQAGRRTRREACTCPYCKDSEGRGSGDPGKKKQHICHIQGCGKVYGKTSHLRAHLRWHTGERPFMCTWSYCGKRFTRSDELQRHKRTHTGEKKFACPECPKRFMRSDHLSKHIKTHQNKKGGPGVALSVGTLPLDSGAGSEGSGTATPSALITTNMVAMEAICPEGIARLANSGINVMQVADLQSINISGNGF
Chain of Signal transducer and activator of transcription 3 (Homo sapiens) (P40763 whole entry, looked up): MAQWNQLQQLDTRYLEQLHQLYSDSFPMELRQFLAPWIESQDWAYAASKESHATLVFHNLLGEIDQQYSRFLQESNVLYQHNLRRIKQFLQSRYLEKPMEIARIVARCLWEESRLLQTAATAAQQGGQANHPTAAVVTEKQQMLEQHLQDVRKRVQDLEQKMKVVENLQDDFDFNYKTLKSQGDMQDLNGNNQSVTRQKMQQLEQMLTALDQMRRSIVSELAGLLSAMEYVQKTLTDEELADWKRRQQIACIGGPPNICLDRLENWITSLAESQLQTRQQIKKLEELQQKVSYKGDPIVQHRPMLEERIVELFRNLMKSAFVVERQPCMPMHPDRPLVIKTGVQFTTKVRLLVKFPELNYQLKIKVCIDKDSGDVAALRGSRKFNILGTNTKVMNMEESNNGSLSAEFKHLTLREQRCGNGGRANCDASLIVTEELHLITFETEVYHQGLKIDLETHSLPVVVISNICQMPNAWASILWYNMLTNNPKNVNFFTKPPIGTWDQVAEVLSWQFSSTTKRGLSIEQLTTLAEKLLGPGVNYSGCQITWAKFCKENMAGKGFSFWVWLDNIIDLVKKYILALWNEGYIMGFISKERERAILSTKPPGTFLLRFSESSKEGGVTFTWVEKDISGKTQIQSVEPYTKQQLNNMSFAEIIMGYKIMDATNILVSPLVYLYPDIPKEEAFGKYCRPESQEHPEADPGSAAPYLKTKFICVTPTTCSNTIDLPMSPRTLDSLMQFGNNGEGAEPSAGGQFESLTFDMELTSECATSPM

For orientation: AC50 means the concentration giving half of the maximal activity seen. Turning to `C=C(C)C(=O)[O][Sn]([CH2]CCC)([CH2]CCC)[CH2]CCC`, the outcome in test [1], in [3], in test [4], in [5], in test [6] and in test [8] was inactive. Moreover, the AC50 in test [2] was 0.0903 µM (active); in test [7], 591 nM (active).

Consider `c1cc[c]([Hg][c]2ccccc2)cc1`, for which the outcome in [1], in [2], in test [9], in test [5], in [6] and in test [7] was inactive. The compound was classed as inactive in test [8]. In addition, the concentration at half-maximal activity (AC50) is 25.6 µM (active) in [3] and 24.5 µM (active) in [4].

In the case of `ClCc1cccnc1`, the call in test [1], in test [2], in test [3], in test [5], in test [6] and in test [7] was inactive. Moreover, the compound was called inactive in test [8]. For the same compound, in test [4], the half-maximal activity concentration (AC50) was 30.8 µM (active).

As for `ClC1(Cl)C2(Cl)C3(Cl)C4(Cl)C(Cl)(Cl)C5(Cl)C3(Cl)C1(Cl)C5(Cl)C24Cl` (stereo unspecified), the AC50 in test [1] was 0.365 µM (active). For the same compound, the compound was classed as inactive in test [2], in test [9], in test [4], in test [5], in [6] and in [7]. Also, in test [8], the call was inactive.

Consider `O=C(NCO)NCO`, for which the half-maximal activity concentration (AC50) in test [1] was 27.2 µM (active). Also, the call in test [2], in test [3], in [4], in test [5], in test [6] and in [7] was inactive. Also, the outcome in test [8] was inactive.

`Cc1ccccc1C(=O)Nc1cccc(OC(C)C)c1`: in test [1], the AC50 is 2.89 µM (active). Also, the outcome in test [2], in test [3], in test [9], in test [4], in [5] and in test [6] was inactive. The result in test [7] and in test [8] was inactive.

`Cc1ccc2ccccc2c1C`: in [1], the AC50 was 10.1 µM (active). For the same compound, the result in test [2], in [3], in test [9], in test [4], in [5] and in [6] was inactive. The call in test [7] and in test [8] was inactive.

`CNC`: the outcome in test [1], in test [2], in test [3], in test [9], in test [4] and in test [5] was inactive. Also, the compound was classed as inactive in [6], in test [7] and in test [8].

Turning to `O=C1C(Cl)=C(Cl)C(=O)c2ccccc21`, the result in test [1], in [2], in test [3], in [4], in test [5] and in [6] was inactive. The compound was called inactive in test [7] and in [8].

Consider `ClC(Cl)=C(Cl)C(Cl)=C(Cl)Cl`, for which the concentration at half-maximal activity (AC50) in [1] is 130 µM (active); in test [4], 160 µM (active); in [5], 156 µM (active); in test [8] it was 40.4 µM (active). In addition, the result in [2], in [3], in test [9], in test [6] and in [7] was inactive.

Regarding `OCC(O)CCl` (stereo unspecified), the call in test [1], in test [2], in test [3], in test [9], in [4] and in test [5] was inactive. Moreover, the outcome in test [6], in test [7] and in test [8] was inactive.

Regarding `C[C@@H]1C[C@@H]([C@H](O)CC2CC(=O)NC(=O)C2)C(=O)[C@@H](C)C1`, the AC50 is 27.5 µM (active) in test [2] and 8.48 µM (active) [middle of 4 runs] in test [8]. Moreover, the compound was called inactive in test [2], in test [3], in test [9], in test [4], in [5] and in [6]. Further, the outcome in test [7] was inactive.

As to `Clc1ccc(C2(Cn3cncn3)CC(Br)CO2)c(Cl)c1` (stereo unspecified), the concentration at half-maximal activity (AC50) is 1.23 µM (active) in test [1], 99.5 µM (active) in [2], 70.7 µM (active) in test [3] and 8.75 µM (active) in test [5]. The outcome in test [4], in test [6], in test [7] and in test [8] was inactive.

As to `CNC(=O)O/N=C/C(C)(C)S(C)=O` (stereo unspecified), the compound was classed as inactive in test [1], in test [2], in test [3], in test [9], in test [4] and in [5]. In addition, the call in test [6], in test [7] and in test [8] was inactive.

Take `COc1ccc(C=O)cc1`: the compound was called inactive in test [1], in [2], in test [3], in [9], in [4] and in [5]. The result in test [6], in test [7] and in test [8] was inactive.

With `ClCc1ccccn1`, the outcome in test [1], in test [2], in [3], in [9], in test [4] and in test [5] was inactive. Moreover, the call in test [6], in test [7] and in test [8] was inactive.

`CCCCCCCCCl`: the call in test [1], in [2], in test [9], in test [4], in [5] and in [6] was inactive. The call in test [7] and in [8] was inactive.
